Hit rate of the full screen: of about 360,000 compounds, about 25,000 (6.9%) were called active. Entries that show only a call come without a potency. Inconclusive results (about 9%) are left out. For the sample, actives were picked, then their nearest neighbours and some compounds at random. A number with no mark means an inactive call. Calls come from the whole dose curve; as a rule, active = well fitted inhibition curve with a large enough effect; inconclusive = small, poorly fitted or top-dose-only effect; inactive = flat fitted curve, though single readings scatter.
Target: Luciferin 4-monooxygenase (Photinus pyralis) (UniProt P08659)
Assay: qHTS profiling assay for firefly luciferase inhibitor/activator using purifed enzyme and Km concentrations of substrates (counterscreen for miR-21 project); note: nearly all actives have a fitted effect of over 55% in size
Details: purified FLuc, luminescence inhibition; series mostly up to 57.5 µM
Procedure, shortened: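 Purified P. pyralis luciferase (10nM final) with 10uM D-luciferin and 10uM ATP (Km levels) in 50mM Tris acetate pH 7.5, 10mM Mg acetate, 0.01% Tween-20, 0.05% BSA; qHTS 6-point titration, ~60 µM downward; luminescence read.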
Potency is the fitted concentration of half-maximal effect.

Chain of Luciferin 4-monooxygenase (Photinus pyralis) (P08659 whole entry, looked up): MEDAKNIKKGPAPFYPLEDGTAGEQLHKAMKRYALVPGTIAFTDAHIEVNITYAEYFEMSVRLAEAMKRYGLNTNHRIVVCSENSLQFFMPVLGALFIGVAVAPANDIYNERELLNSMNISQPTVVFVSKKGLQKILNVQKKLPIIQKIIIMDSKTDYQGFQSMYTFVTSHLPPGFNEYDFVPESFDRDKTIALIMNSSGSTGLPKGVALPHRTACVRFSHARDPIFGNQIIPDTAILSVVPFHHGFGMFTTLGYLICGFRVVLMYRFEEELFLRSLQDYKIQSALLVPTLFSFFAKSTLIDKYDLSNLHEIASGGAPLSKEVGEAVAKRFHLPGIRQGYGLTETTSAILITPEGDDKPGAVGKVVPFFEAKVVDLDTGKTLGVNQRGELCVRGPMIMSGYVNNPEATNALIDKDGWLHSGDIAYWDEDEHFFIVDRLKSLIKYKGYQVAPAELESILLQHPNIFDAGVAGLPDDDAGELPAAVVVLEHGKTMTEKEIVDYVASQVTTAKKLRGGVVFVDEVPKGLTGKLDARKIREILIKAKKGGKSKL

Structure (SMILES) | Potency | activity change, negative = inhibition
CCN(CC)S(=O)(=O)c1ccc2c(c1)nc(CN(C)C(=O)Nc1ccc(Cl)cc1)n2C | inactive | –
COC(=O)c1ccc(-c2nc3cc(NC(C)=O)ccc3o2)cc1 | inactive | –
NC(=O)Cn1cc(/C=N\NS(=O)(=O)c2ccccc2)c2ccccc21 | inactive | –
COCCCNC(=O)c1c(NC(=O)c2cc(=O)c3cc(C)c(C)cc3o2)sc2c1CCCC2 | inactive | –
Cc1c(C(=O)Nc2cccc(-c3nnc4n3CCCCC4)c2)oc2ccccc12 | 19 µM (active) | –
O=C(c1cccc(Cl)c1)N1CCN(CCc2ccncc2)CC1 | inactive | –
COCCN1Cc2cccc(C(=O)Nc3ccccc3OC)c2C1=O | inactive | –
CC(=O)Oc1ccc(C)cc1N1C(=O)c2ccc(C(=O)O)cc2C1=O | inactive | –
O=C(/C=C/c1ccc(Cl)cc1Cl)c1cccnc1 | 15.1 µM (active) | –
COC(=O)C1CCN(C(=O)c2ccc3oc(Cc4ccc(Cl)cc4)nc3c2)CC1 | inactive | –
O=C(Nc1ccc2c(c1)OCO2)C1CC1(Cl)Cl (configuration not stated) | 16.9 µM (active) | –
Cc1ccc(S(=O)(=O)N(NC2=NS(=O)(=O)c3ccccc32)C(=O)c2ccccc2)cc1 | inactive | –
O=C(c1cc(COc2cccc(C(F)(F)F)c2)on1)N1CCSCC1 | inactive | –
O=C(NC(Nc1nc2ccc([N+](=O)[O-])cc2s1)(C(F)(F)F)C(F)(F)F)c1ccccc1 | inactive | –
O=C(CN1C(=O)COc2ccc(S(=O)(=O)N3CCCCCC3)cc21)N1CCN(c2cccc(C(F)(F)F)c2)CC1 | inactive | –
COc1cccc(-n2c(=O)c3c(C)c(C(=O)N(C)C)sc3n(Cc3cccc(C)c3)c2=O)c1 | inactive | –
CCCN1C(=O)C(O)(CC(=O)c2ccc(CC)cc2)c2cc(Br)ccc21 (configuration not stated) | inactive | –
O=C(c1ccc(S(=O)(=O)c2ccccc2)cc1)N1CCCCCC1 | inactive | –
Brc1cccc(-c2nnn3c2nc(NC2CCCCC2)c2ccccc23)c1 | inactive | –
CCOC(=O)c1ccc(NC2Nc3cc(C)nn3S2)cc1 (configuration not stated) | inactive | –
CCCc1nc2c(c(=O)c3ccccc3n2C)c(=O)n1-c1cc(C)cc(C)c1 | 15.1 µM (active) | –
O=C(NCc1ccncc1)NC12CC3CC(CC(C3)C1)C2 | inactive | –
CCCn1c2ccccc2c2cnn(CC(=O)N3CCCC(C(=O)OCC)C3)c(=O)c21 (configuration not stated) | inactive | –
COc1cccc(CSc2nc3nc(C)cc(C)n3n2)c1 | inactive | –
O=C(CNCc1ccc(Cl)cc1)Nc1cccc(C(=O)O)c1 | inactive | –
CCc1ccc(NC(=O)N2CCN(c3ccccc3)CC2)cc1 | inactive | –

Structure (SMILES) | Potency | activity change, negative = inhibition
CCn1c2ccccc2c2cc(CC(N)=O)ccc21 | inactive | –
COc1ccc(NC(=O)CCN2C(=O)/C(=C/c3ccc4c(c3)OCO4)SC2=S)cc1 | inactive | –
Cc1cccc(NS(=O)(=O)c2ccc(-c3cnc(C4CC4)o3)cc2)c1 | inactive | –
CC(Oc1ccccc1F)C(=O)NN (configuration not stated) | inactive | –
CCOC(=O)c1c(NC(=O)c2cc(-c3ccc(Cl)cc3)on2)sc2c1CCCC2 | inactive | –
CCOC(=O)c1c(NC(C)=O)c2c3c(sc2n1Cc1c(C)cc(C)cc1C)CCCC3 | inactive | –
Cc1cccc(C(=O)N2CCC(c3nc4ccccc4s3)CC2)c1 | inactive | –
CCC(C)NC(=O)Cn1c(=O)n(-c2ccc(Cl)cc2)c(=O)c2c3c(sc21)CCCC3 (configuration not stated) | inactive | –
COc1ccc([C@H]2CC(=O)C=C(/C=C/c3ccccc3)C2)cc1 | inactive | –
CCOC(=O)c1cnc2c(C)cc(C)cc2c1Nc1ccc(N2CCOCC2)cc1 | inactive | –
COC(=O)CN1C(=O)CSc2ccc(S(=O)(=O)Nc3cc(C)ccc3C)cc21 | inactive | –
COc1ccccc1NC(=O)Cn1cnc2ccc(S(=O)(=O)N3CCC(C)CC3)cc2c1=O | inactive | –
Cc1cc(Nc2ccc(N3CCOCC3)cc2)c2cccc(C)c2n1 | inactive | –
Cc1onc(-c2ccccc2)c1C(=O)Nc1ccccc1C#N | inactive | –
CCOC(=O)c1cccc(NS(=O)(=O)c2cn(C)c(C)n2)c1 | inactive | –
O=C(/C=C/c1ccc2c(c1)OCO2)NCc1cn2cc(Cl)ccc2n1 | inactive | –
Nc1ccn(CC(=O)N2CCN(c3ccccn3)CC2)c(=O)n1 | inactive | –
O=C(NCC(=O)N(c1ccccc1)C(C(=O)NCC1CCCO1)c1ccccc1)c1cccs1 (configuration not stated) | inactive | –
Cc1cccc(/C(N)=N/OC(=O)c2ccccc2Cl)c1 | 0.757 µM (active) | –
CCC(=O)N1CCc2cc(Br)cc(S(=O)(=O)CCC(=O)N3CCN(c4ccc(F)cc4)CC3)c21 | inactive | –
Cc1ccc2c(c1)c1ncnc(N3CCc4ccccc4C3)c1n2C | 13.5 µM (active) | –
Cc1ccc(C(=O)NC(=S)Nc2ccccc2C)cc1 | 19 µM (active) | –
Cc1ccc(S(=O)(=O)c2cn(Cc3ccccc3)c3cc(N4CCCC4)c(F)cc3c2=O)c(C)c1 | inactive | –
CCOc1ccc(NC(=O)Nc2cc(C)ccc2OC)cc1 | 2.69 µM (active) | –
CCOc1cccc2sc(N3CCN(C(=O)C4CC4)CC3)nc12 | inactive | –
COc1ccc(CNC(=O)C(=O)N2CCC3(CC2)OCCN3S(=O)(=O)c2ccc(C)cc2)cc1 | inactive | –

Structure (SMILES) | Potency | activity change, negative = inhibition
CCOC(=O)c1c(C)n(S(=O)(=O)c2ccc(C)cc2C)c2ccc(NS(=O)(=O)c3ccc(C)cc3C)cc12 | inactive | –
Cn1c(=O)[nH]c(=O)c2c1nc(NCCc1ccccc1)n2Cc1ccc(F)cc1 | inactive | –
Cc1ccc(C)c(N2CCN(C(=O)CCc3nc4ccccc4[nH]3)CC2)c1 | inactive | –
CN(C)CCCn1c(-c2ccc(Cl)cc2)csc1=Nc1ccccc1 | inactive | –
COc1ccc(/C=C(\C#N)c2c[nH]c3ccccc23)cc1 | 19 µM (active) | –
O=C1c2cccc3c([N+](=O)[O-])ccc(c23)C(=O)N1CC1CCCO1 (configuration not stated) | inactive | –
CC1CCc2c(sc3nc4n(c(=O)c23)CCS4)C1 (configuration not stated) | 21.3 µM (active) | –
COCC(C)NS(=O)(=O)c1ccc(N2CCCCS2(=O)=O)cc1 (configuration not stated) | inactive | –
Cc1cccc(N2CCN(C3=C(c4ccccc4)C(=O)c4ccccc43)CC2)c1C | inactive | –
O=C(NNC(=S)NC(=O)c1cn(-c2ccccc2)nc1-c1ccccc1)c1ccncc1 | 13.5 µM (active) | –
CCCN(C(=O)Cn1ncc2c([nH]c3ccc(C)cc32)c1=O)c1ccccc1C | inactive | –
O=C(NC1CC(=O)N(c2ccc(F)cc2)C1)c1cccs1 (configuration not stated) | inactive | –
Cc1cccc(N(C(=O)Cc2cccs2)C(C(=O)NCc2ccco2)c2ccncc2)c1 (configuration not stated) | inactive | –
COC(=O)Cc1cc(=O)oc2c(C)c(O)ccc12 | inactive | –
COc1ccc(C)cc1N(C)C(=O)c1c(C)oc2ncnc(N3CCOCC3)c12 | inactive | –
Cc1nc(C)c(-c2csc(NCCc3ccccc3)n2)s1 | 16.9 µM (active) | –
CN(C)c1ccc(-c2nnc(-c3cccnc3)o2)cc1 | 9.53 µM (active) | –
CCSc1nnc(-c2cc3c(s2)-c2ccccc2CC3)o1 | 10.7 µM (active) | –
Cc1cccc(-n2c(SCC(N)=O)nc3c(oc4ccccc43)c2=O)c1 | inactive | –
CCNC(=O)CCc1nc(-c2ccc(C(C)(C)C)cc2)no1 | 4.78 µM (active) | –
CNC(=O)c1nnn(-c2ccccc2)c1C(=O)NC | inactive | –
CN(CC(=O)Nc1ccc(N2CCOCC2)cc1)CC(=O)Nc1ccccc1[N+](=O)[O-] | inactive | –
O=C(Nc1ccccc1C(=O)O)c1ccc(N2C(=O)C3CC=CCC3C2=O)cc1 (configuration not stated) | 4.78 µM (active) | –
CCCCSc1ncnc2c1sc1nc(N3CCOCC3)c3c(c12)CCCC3 | inactive | –
CN(C(=O)CSc1nnc(-c2ccc3c(c2)OCO3)o1)C1CCS(=O)(=O)C1 (configuration not stated) | inactive | –
COc1ccccc1C(=O)NCC(=O)NCCSc1ccc(Br)cc1 | inactive | –

Structure (SMILES) | Potency | activity change, negative = inhibition
O=C(Nc1ccc(OCC(=O)N2CCOCC2)cc1)c1cc(F)c(F)cc1Cl | 9.53 µM (active) | –
CSc1ccc(/C=C/C(=O)NC23CC4CC(CC(C4)C2)C3)cc1 | 13.5 µM (active) | –
COC(=O)c1cccc(NC(=O)c2cccc(N3C(=O)CCC3=O)c2)c1 | inactive | –
CCOc1ccc2c(c1)cc(CN(C(=O)CC)C1CCCCC1)c1nnnn12 | inactive | –
CCS(=O)(=O)c1cc([N+](=O)[O-])c(Sc2ccccc2N)s1 | 4.26 µM (active) | –
Oc1c(C(c2ccccc2Cl)N2CCOCC2)sc2nc(-c3ccco3)nn12 (configuration not stated) | inactive | –
COc1ccccc1CNC(=O)Cn1nc(C)c2nn(-c3ccc(Cl)cc3)c(C)c2c1=O | inactive | –
COc1ccc(-c2nc(S(=O)(=O)c3ccccc3)c(N3CCCCC3)o2)cc1 | inactive | –
Cc1cc([N+](=O)[O-])ccc1NC(=O)C1CCCO1 (configuration not stated) | inactive | –
Cc1nn(CC(=O)Nc2ccc3c(c2)OCO3)c(C)c1[N+](=O)[O-] | inactive | –
CCOc1ccc(C(C(=O)NC2CCCC2)N(C(=O)c2snc(C(N)=O)c2N)C2CCCC2)cc1 (configuration not stated) | inactive | –
COc1ccc(CCNc2nc(-c3ccc(F)cc3)cc(C(F)(F)F)n2)cc1OC | inactive | –
CCC1(CC)NC(=O)N(CC(=O)OCC(=O)c2cc(C)c(C)cc2C)C1=O | inactive | –
CCOc1ccc(N(CC)S(=O)(=O)N2CCCC(C(=O)NCc3ccc(Cl)cc3)C2)cc1 (configuration not stated) | inactive | –
COc1ccc(NC(=O)Cn2c(=O)n(CCC(C)C)c(=O)c3cccnc32)cc1Cl | inactive | –
CCNC(=O)c1ccc(OCC(=O)Nc2ccc(F)cc2)c(OC)c1 | inactive | –
O=C(NCCc1csc(-c2ccc(C(F)(F)F)cc2)n1)C(=O)Nc1ccc(F)c(Cl)c1 | inactive | –
CCOc1ccc(NC(=O)Nc2cc(C)on2)cc1 | – | -5.5% [at 2.3 µM]
NC(=O)C1CCN(C(=O)/C(=C/c2ccco2)NC(=O)c2ccccc2)CC1 | inactive | –
Cc1ccnc(N2C(=O)c3ccc([N+](=O)[O-])cc3C2=O)c1 | inactive | –
O=C(Nc1ccc2c(c1)CCC2)c1cccc(S(=O)(=O)Nc2ccccc2Cl)c1 | 21.3 µM (active) | –
CCC(C)NC(=O)c1ccc(NC(=O)CC2SC(N3CCCCC3)=NC2=O)cc1 (configuration not stated) | inactive | –
CCOc1ccc(S(=O)(=O)N2CCC(C(=O)NCC(=O)Nc3cccc(Cl)c3C)CC2)cc1 | inactive | –
O=C(Oc1ccc(F)cc1)N1CCOCC1 | inactive | –

From PubChem BioAssay AID588342 (National Center for Advancing Translational Sciences (NCATS), 2011)
